# Results from publication PMC11024108.
# Assays:
# [1] = biological target: ATP synthase F(0) complex subunit e, mitochondrial (UniProt P56385); assay: cross-link between two proteins; cross-linking mass spectrometry
# Alpha-internexin = Alpha-internexin (UniProt P46660); assay: as above
# Ataxin-2 = Ataxin-2 (UniProt Q99700); assay: as above
# [2] = biological target: AP-2 complex subunit beta (UniProt P63010); assay: as above
# AP-2 complex subunit mu [3] = biological target: AP-2 complex subunit mu (UniProt Q96CW1); assay: as above
# [4] = biological target: Epidermal growth factor receptor substrate 15-like 1 (UniProt Q9UBC2); assay: as above
# [5] = biological target: Phosphatidylinositol-binding clathrin assembly protein (UniProt Q13492); assay: as above
# AP-2 complex subunit mu [6] = biological target: AP-2 complex subunit mu (UniProt P84091); assay: as above
# [7] = biological target: AP-2 complex subunit sigma (UniProt P62743); assay: as above
# [8] = biological target: SH3-containing GRB2-like protein 3-interacting protein 1 (UniProt Q8VD37); assay: as above
# [9] = biological target: AP-2 complex subunit beta (UniProt Q9DBG3); assay: as above
# [10] = biological target: ATP synthase peripheral stalk subunit d, mitochondrial (UniProt Q9DCX2); assay: as above
# [11] = biological target: Adenylate kinase 2, mitochondrial (UniProt P54819); assay: as above
# Cytochrome c = Cytochrome c (UniProt P99999); assay: as above
# [12] = biological target: Glycerol-3-phosphate dehydrogenase, mitochondrial (UniProt P43304); assay: as above
# Annexin A11 = Annexin A11 (UniProt P50995); assay: as above
# [13] = biological target: 14-3-3 protein zeta/delta (UniProt P63104); assay: as above
# [14] = biological target: Charged multivesicular body protein 3 (UniProt Q9Y3E7); assay: cross-linking mass spectrometry
# [15] = biological target: Charged multivesicular body protein 2b (UniProt Q9UQN3); assay: cross-link between two proteins; cross-linking mass spectrometry
# [16] = biological target: COMM domain-containing protein 8 (UniProt Q9CZG3); assay: as above
# Calnexin = Calnexin (UniProt P27824); assay: as above
# [17] = biological target: Transmembrane emp24 domain-containing protein 10 (UniProt P49755); assay: as above
# Calreticulin = Calreticulin (UniProt P27797); assay: as above
# Cell adhesion molecule 3 = Cell adhesion molecule 3 (UniProt Q99N28); assay: as above
# [18] = biological target: Cell cycle control protein 50A (UniProt Q8VEK0); assay: as above
# Clathrin heavy chain 1 = Clathrin heavy chain 1 (UniProt Q68FD5); assay: as above
# Clathrin light chain B = Clathrin light chain B (UniProt Q6IRU5); assay: as above
# Cofilin-1 = Cofilin-1 (UniProt P23528); assay: as above
# [19] = biological target: Complement C1q subcomponent subunit C (UniProt Q02105); assay: as above
# [20] = biological target: Cytochrome c oxidase assembly factor 3 homolog, mitochondrial (UniProt Q9Y2R0); assay: as above
# [21] = biological target: Cytoplasmic FMR1-interacting protein 2 (UniProt Q5SQX6); assay: as above
# [22] = biological target: Cytoplasmic dynein 1 heavy chain 1 (UniProt Q9JHU4); assay: as above
# [23] = biological target: Delta-1-pyrroline-5-carboxylate synthase (UniProt P54886); assay: as above
# Prohibitin-2 = Prohibitin-2 (UniProt Q99623); assay: as above
# [24] = biological target: Scaffold attachment factor B1 (UniProt Q15424); assay: as above
# [25] = biological target: Trifunctional enzyme subunit alpha, mitochondrial (UniProt P40939); assay: as above
# [26] = biological target: Dihydrolipoyl dehydrogenase, mitochondrial (UniProt P09622); assay: as above
# [27] = biological target: Malate dehydrogenase, mitochondrial (UniProt P40926); assay: as above
# [28] = biological target: Disintegrin and metalloproteinase domain-containing protein 22 (UniProt Q9R1V6); assay: as above
# [29] = biological target: Disintegrin and metalloproteinase domain-containing protein 23 (UniProt Q9R1V7); assay: as above
# [30] = biological target: DnaJ homolog subfamily A member 1 (UniProt P63037); assay: as above
# [31] = biological target: Vesicle-associated membrane protein 1 (UniProt Q62442); assay: as above
# [32] = biological target: DnaJ homolog subfamily C member 5 (UniProt Q9H3Z4); assay: as above
# [33] = biological target: Dolichyl-diphosphooligosaccharide--protein glycosyltransferase subunit 1 (UniProt P04843); assay: as above
# [34] = biological target: Vesicle-associated membrane protein-associated protein A (UniProt Q9P0L0); assay: as above
# Dynactin subunit 2 = Dynactin subunit 2 (UniProt Q99KJ8); assay: as above
# Dynactin subunit 3 = Dynactin subunit 3 (UniProt Q9Z0Y1); assay: as above
# Dynamin-3 = Dynamin-3 (UniProt Q8BZ98); assay: as above
# [35] = biological target: Dynein light chain 2, cytoplasmic (UniProt Q9D0M5); assay: as above
# Protein piccolo = Protein piccolo (UniProt Q9QYX7); assay: as above
# [36] = biological target: EH domain-containing protein 1 (UniProt Q9WVK4); assay: as above
# [37] = biological target: ER membrane protein complex subunit 2 (UniProt Q9CRD2); assay: as above
# ERO1-like protein alpha = ERO1-like protein alpha (UniProt Q96HE7); assay: as above
# [38] = biological target: Elongation factor 1-alpha 2 (UniProt P62631); assay: as above
# Erlin-1 = Erlin-1 (UniProt Q91X78); assay: as above
# [39] = biological target: Eukaryotic translation initiation factor 2 subunit 3, X-linked (UniProt Q9Z0N1); assay: as above
# [40] = biological target: Eukaryotic translation initiation factor 3 subunit B (UniProt Q8JZQ9); assay: as above
# Flotillin-1 = Flotillin-1 (UniProt O75955); assay: as above
# Flotillin-2 = Flotillin-2 (UniProt Q60634); assay: as above
# [41] = biological target: Fragile X messenger ribonucleoprotein 1 (UniProt Q06787); assay: as above
# [42] = biological target: 10 kDa heat shock protein, mitochondrial (UniProt P61604); assay: cross-linking mass spectrometry
# [43] = biological target: Heat shock cognate 71 kDa protein (UniProt P11142); assay: cross-linking mass spectrometry
# [44] = biological target: Heat shock 70 kDa protein 1B (UniProt P0DMV9); assay: cross-link between two proteins; cross-linking mass spectrometry
# Syntaxin-8 = Syntaxin-8 (UniProt Q9UNK0); assay: cross-linking mass spectrometry
# [45] = biological target: Gamma-soluble NSF attachment protein (UniProt Q99747); assay: cross-link between two proteins; cross-linking mass spectrometry
# [46] = biological target: Fructose-bisphosphate aldolase A (UniProt P05064); assay: as above
# [47] = biological target: Gamma-aminobutyric acid receptor subunit beta-1 (UniProt P50571); assay: as above
# Chain of Dynactin subunit 2 (Q99KJ8 whole entry): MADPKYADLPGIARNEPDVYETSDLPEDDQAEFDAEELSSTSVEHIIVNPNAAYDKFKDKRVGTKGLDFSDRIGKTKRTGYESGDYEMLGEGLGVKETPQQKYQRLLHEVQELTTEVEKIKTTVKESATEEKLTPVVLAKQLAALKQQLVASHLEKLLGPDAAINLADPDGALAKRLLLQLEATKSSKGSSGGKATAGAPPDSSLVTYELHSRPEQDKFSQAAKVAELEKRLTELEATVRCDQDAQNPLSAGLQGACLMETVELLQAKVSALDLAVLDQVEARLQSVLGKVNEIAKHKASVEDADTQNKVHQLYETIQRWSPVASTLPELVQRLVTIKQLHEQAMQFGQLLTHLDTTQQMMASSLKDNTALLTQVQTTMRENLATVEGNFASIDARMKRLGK
# Chain of Glutamate dehydrogenase 1, mitochondrial, P00367 (P00367 whole entry): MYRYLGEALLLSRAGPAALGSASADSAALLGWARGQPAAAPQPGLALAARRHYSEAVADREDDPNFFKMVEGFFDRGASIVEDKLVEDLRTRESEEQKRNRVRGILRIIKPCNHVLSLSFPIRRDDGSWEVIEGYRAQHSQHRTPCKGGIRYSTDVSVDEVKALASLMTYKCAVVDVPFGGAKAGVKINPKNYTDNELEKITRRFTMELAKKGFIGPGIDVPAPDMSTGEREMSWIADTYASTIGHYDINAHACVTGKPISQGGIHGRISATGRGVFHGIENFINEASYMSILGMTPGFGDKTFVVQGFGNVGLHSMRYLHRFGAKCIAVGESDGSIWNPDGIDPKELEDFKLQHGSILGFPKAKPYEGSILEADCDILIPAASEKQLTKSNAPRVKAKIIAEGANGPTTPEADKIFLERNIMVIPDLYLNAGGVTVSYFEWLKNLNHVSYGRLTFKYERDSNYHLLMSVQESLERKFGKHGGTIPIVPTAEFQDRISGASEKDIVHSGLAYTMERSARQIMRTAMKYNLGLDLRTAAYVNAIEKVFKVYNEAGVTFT
# Chain of Disintegrin and metalloproteinase domain-containing protein 22 (Q9R1V6 whole entry, the tested form may be a part): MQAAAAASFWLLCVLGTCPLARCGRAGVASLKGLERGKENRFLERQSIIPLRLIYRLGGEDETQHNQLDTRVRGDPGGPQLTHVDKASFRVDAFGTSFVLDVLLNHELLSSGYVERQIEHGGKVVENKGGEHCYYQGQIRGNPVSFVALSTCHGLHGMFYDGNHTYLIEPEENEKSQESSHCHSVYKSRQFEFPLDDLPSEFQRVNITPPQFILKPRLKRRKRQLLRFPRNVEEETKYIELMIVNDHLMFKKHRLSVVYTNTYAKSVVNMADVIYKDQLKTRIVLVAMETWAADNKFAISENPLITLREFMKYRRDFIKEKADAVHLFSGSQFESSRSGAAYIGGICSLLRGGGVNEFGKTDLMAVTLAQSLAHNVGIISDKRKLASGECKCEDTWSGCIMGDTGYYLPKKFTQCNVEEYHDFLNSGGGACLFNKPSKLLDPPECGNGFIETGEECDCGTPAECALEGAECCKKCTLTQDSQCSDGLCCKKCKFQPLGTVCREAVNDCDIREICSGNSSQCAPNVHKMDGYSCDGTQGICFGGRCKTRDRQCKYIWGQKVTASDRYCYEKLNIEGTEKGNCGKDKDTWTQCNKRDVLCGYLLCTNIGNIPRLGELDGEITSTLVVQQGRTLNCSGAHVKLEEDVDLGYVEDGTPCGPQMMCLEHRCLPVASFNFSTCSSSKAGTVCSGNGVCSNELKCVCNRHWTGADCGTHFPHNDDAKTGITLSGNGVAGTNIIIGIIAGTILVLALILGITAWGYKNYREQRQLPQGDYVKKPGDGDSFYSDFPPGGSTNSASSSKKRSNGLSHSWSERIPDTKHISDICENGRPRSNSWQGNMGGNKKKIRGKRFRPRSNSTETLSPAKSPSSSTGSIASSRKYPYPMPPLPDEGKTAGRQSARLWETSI
# Chain of Cytochrome c (P99999 whole entry): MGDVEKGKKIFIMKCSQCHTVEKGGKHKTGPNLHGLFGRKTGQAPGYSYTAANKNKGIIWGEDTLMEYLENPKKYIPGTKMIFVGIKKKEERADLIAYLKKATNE
# Chain of Epidermal growth factor receptor substrate 15-like 1 (Q9UBC2 whole entry): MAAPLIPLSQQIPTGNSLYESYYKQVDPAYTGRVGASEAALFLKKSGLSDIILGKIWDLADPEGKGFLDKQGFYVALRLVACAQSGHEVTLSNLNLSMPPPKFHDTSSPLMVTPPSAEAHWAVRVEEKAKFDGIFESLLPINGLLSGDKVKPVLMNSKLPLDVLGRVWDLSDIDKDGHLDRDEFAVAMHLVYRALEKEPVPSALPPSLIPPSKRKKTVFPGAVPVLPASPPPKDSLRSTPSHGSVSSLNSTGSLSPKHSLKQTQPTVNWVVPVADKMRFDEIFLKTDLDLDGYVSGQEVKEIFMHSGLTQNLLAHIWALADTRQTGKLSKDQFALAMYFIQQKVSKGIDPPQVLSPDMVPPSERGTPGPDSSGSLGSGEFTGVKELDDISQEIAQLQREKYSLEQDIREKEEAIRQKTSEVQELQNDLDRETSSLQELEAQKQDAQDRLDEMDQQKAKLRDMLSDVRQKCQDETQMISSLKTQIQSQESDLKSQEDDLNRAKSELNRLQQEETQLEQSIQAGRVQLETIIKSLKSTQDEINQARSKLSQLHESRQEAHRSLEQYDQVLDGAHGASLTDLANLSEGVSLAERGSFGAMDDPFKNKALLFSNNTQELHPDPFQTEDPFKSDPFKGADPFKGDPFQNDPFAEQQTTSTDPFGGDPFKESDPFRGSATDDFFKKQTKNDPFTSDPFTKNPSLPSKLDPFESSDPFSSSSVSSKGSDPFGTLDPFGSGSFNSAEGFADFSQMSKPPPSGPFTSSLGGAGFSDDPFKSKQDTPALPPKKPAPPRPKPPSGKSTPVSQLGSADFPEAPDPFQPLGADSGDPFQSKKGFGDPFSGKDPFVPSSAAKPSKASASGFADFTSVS
# Chain of AP-2 complex subunit beta (UniProt Q9DBG3) (Q9DBG3 whole entry, one chain of several): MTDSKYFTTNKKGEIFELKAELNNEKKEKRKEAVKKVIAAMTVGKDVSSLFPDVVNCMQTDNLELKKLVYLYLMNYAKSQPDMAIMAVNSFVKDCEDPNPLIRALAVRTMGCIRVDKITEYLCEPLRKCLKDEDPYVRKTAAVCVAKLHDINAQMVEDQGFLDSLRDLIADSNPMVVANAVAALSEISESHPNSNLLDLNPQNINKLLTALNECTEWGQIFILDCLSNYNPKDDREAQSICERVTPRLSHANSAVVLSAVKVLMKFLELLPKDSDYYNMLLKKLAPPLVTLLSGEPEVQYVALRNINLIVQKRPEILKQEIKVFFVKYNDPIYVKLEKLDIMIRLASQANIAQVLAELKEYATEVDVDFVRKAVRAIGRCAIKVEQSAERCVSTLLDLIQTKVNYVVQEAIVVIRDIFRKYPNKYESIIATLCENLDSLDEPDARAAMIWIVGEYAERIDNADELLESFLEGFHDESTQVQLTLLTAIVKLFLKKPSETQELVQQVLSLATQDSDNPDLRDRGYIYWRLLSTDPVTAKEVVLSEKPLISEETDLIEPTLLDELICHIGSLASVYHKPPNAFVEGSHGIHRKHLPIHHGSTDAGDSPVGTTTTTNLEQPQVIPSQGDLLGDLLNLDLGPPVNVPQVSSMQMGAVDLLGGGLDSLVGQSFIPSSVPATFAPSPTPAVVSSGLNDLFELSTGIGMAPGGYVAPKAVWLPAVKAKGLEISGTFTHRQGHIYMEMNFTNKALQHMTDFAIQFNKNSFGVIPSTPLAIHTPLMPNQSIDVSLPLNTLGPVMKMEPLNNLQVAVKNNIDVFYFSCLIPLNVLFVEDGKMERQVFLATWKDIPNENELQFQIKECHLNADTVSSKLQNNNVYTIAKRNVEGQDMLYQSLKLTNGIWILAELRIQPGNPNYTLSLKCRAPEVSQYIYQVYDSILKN
# Chain of Peptidyl-prolyl cis-trans isomerase B, P23284 (P23284 whole entry): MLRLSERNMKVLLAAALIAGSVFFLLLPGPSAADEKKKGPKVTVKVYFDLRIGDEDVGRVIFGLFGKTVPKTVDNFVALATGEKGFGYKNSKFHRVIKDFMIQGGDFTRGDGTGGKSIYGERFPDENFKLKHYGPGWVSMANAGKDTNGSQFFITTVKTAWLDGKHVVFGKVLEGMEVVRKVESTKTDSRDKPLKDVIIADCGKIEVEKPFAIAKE
# Chain of Phosphatidylinositol-binding clathrin assembly protein (Q13492 whole entry): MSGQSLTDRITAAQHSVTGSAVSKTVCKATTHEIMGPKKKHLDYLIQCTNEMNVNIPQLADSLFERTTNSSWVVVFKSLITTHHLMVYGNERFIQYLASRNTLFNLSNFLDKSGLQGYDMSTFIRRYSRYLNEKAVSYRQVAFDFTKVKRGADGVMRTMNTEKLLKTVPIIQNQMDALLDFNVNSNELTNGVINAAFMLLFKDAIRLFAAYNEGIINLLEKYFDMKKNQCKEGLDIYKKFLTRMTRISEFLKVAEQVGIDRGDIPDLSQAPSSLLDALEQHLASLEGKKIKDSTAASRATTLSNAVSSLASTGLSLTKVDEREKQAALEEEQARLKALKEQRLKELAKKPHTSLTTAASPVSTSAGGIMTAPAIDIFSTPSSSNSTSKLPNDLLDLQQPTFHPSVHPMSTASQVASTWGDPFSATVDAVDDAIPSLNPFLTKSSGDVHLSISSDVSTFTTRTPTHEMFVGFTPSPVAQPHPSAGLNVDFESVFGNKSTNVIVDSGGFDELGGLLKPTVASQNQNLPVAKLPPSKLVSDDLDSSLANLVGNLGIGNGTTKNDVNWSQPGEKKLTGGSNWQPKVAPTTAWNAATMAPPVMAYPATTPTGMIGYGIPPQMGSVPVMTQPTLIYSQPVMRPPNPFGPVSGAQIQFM
# Chain of 14-3-3 protein zeta/delta (P63104 whole entry, stated change not applied): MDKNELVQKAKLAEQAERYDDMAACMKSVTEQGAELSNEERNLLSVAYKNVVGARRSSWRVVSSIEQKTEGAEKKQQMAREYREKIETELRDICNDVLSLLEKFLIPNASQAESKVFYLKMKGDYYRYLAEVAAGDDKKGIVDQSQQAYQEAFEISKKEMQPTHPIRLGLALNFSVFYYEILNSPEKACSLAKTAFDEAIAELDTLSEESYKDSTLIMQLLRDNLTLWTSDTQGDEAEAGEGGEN
# Chain of Dynein light chain 2, cytoplasmic (Q9D0M5 whole entry): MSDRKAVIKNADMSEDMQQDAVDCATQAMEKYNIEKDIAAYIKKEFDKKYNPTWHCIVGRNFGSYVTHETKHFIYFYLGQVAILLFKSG
substance,measurement,setting,value
"Trifunctional enzyme subunit beta, mitochondrial, P55084",listed as a hit,[1],yes
"Neurofilament heavy polypeptide, P19246",listed as a hit,Alpha-internexin,yes
"Ataxin-2-like protein, Q8WWM7",listed as a hit,Ataxin-2,yes
"AP-2 complex subunit alpha-2, O94973",listed as a hit,[2],yes
same,listed as a hit,AP-2 complex subunit mu [3],yes
same,listed as a hit,[4],yes
same,listed as a hit,[5],yes
"AP-1 complex subunit beta-1, O35643",listed as a hit,AP-2 complex subunit mu [6],yes
same,listed as a hit,[7],yes
same,listed as a hit,[8],yes
"SH3-containing GRB2-like protein 3-interacting protein 1, Q8VD37",listed as a hit,[9],yes
"ATP synthase peripheral stalk subunit F6, mitochondrial, P97450",listed as a hit,[10],yes
"Prohibitin 1, P35232",listed as a hit,[11],yes
same,listed as a hit,Cytochrome c,yes
same,listed as a hit,[12],yes
"Annexin A7, P20073",listed as a hit,Annexin A11,yes
"Adaptin ear-binding coat-associated protein 1, Q9CR95",listed as a hit,[9],yes
"14-3-3 protein gamma, P61981",listed as a hit,[13],yes
"Charged multivesicular body protein 1a, Q9HD42",listed as a hit,[14],yes
same,listed as a hit,[15],yes
"COMM domain-containing protein 1, Q8K4M5",listed as a hit,[16],yes
"Peptidyl-prolyl cis-trans isomerase B, P23284",listed as a hit,Calnexin,yes
same,listed as a hit,[17],yes
"Endoplasmic reticulum chaperone BiP, P11021",listed as a hit,Calreticulin,yes
"Cell adhesion molecule 2, Q8BLQ9",listed as a hit,Cell adhesion molecule 3,yes
"Phospholipid-transporting ATPase IA, P70704",listed as a hit,[18],yes
"Clathrin light chain A, O08585",listed as a hit,Clathrin heavy chain 1,yes
"Clathrin heavy chain 1, Q68FD5",listed as a hit,Clathrin light chain B,yes
"WD repeat-containing protein 1, O75083",listed as a hit,Cofilin-1,yes
"Complement C1q subcomponent subunit A, P98086",listed as a hit,[19],yes
"Holocytochrome c-type synthase, P53701",listed as a hit,Cytochrome c,yes
"COX assembly mitochondrial protein homolog, Q7Z7K0",listed as a hit,[20],yes
"Nck-associated protein 1, P28660",listed as a hit,[21],yes
"Cytoplasmic dynein 1 light intermediate chain 2, Q6PDL0",listed as a hit,[22],yes
"Cytoplasmic dynein 1 light intermediate chain 1, Q8R1Q8",listed as a hit,[22],yes
"60 kDa heat shock protein, mitochondrial, P10809",listed as a hit,[23],yes
same,listed as a hit,Prohibitin-2,yes
same,listed as a hit,[24],yes
same,listed as a hit,[25],yes
"Glutamate dehydrogenase 1, mitochondrial, P00367",listed as a hit,[26],yes
same,listed as a hit,[27],yes
"Leucine-rich glioma-inactivated protein 1, Q9JIA1",listed as a hit,[28],yes
same,listed as a hit,[29],yes
"Contactin-2, Q61330",listed as a hit,[28],yes
"DnaJ homolog subfamily C member 5, P60904",listed as a hit,[30],yes
same,listed as a hit,[31],yes
"DnaJ homolog subfamily A member 1, P31689",listed as a hit,[32],yes
"Membrane-associated progesterone receptor component 2, O15173",listed as a hit,[33],yes
same,listed as a hit,[34],yes
"Beta-centractin, Q8R5C5",listed as a hit,Dynactin subunit 2,yes
"Dynactin subunit 1, O08788",listed as a hit,Dynactin subunit 2,yes
"Dynactin subunit 2, Q99KJ8",listed as a hit,Dynactin subunit 3,yes
"Dynamin-1, P39053",listed as a hit,Dynamin-3,yes
"Protein bassoon, O88737",listed as a hit,[35],yes
same,listed as a hit,Protein piccolo,yes
"EH domain-containing protein 3, Q9QXY6",listed as a hit,[36],yes
"ER membrane protein complex subunit 8, O70378",listed as a hit,[37],yes
"Thioredoxin domain-containing protein 5, Q8NBS9",listed as a hit,ERO1-like protein alpha,yes
"Elongation factor 1-alpha 1, P10126",listed as a hit,[38],yes
"Intersectin-2, Q9NZM3",listed as a hit,[4],yes
"Erlin-2, Q8BFZ9",listed as a hit,Erlin-1,yes
"Eukaryotic translation initiation factor 2 subunit 1, Q6ZWX6",listed as a hit,[39],yes
"Eukaryotic translation initiation factor 3 subunit A, P23116",listed as a hit,[40],yes
"Syntaxin-7, O15400",listed as a hit,Flotillin-1,yes
"Flotillin-1, O08917",listed as a hit,Flotillin-2,yes
"RNA-binding protein FXR1, P51114",listed as a hit,[41],yes
"Peptidyl-prolyl cis-trans isomerase F, mitochondrial, P30405",listed as a hit,[42],yes
"BAG family molecular chaperone regulator 2, O95816",listed as a hit,[43],yes
same,listed as a hit,[44],yes
"Alpha-soluble NSF attachment protein, P54920",listed as a hit,Syntaxin-8,yes
same,listed as a hit,[45],yes
"Fructose-bisphosphate aldolase C, P05063",listed as a hit,[46],yes
"Gamma-aminobutyric acid receptor subunit gamma-2, P22723",listed as a hit,[47],yes
